# Assay results reported in paper PMC5540273 (PLoS ONE, 2017).
# Legend:
# Settings in all cases: concentration: 1 μM, replicates: in singlicate; n = 1
# CDK8 = tested on: CDK8
# CDK9 = tested on: CDK9
# CDKL1 = tested on: CDKL1
# CDKL2 = tested on: CDKL2
# CDKL3 = tested on: CDKL3
# CDKL5 = tested on: CDKL5
# CHEK1 = tested on: CHEK1
# CHEK2 = tested on: CHEK2
# CIT = tested on: CIT
# CLK1 = tested on: CLK1
# 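Further: KINOMEscan kinase panel screen.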
SMILES,%Inh (CDK8) [%],%Inh (CDK9) [%],%Inh (CDKL1) [%],%Inh (CDKL2) [%],%Inh (CDKL3) [%],%Inh (CDKL5) [%],%Inh (CHEK1) [%],%Inh (CHEK2) [%],%Inh (CIT) [%],%Inh (CLK1) [%]
COc1cc2c(cc1OCCN1CCNCC1)ncc1c3ccc(C#N)cc3[nH]c21,19,8,19,0,10,0,84,46,98.8,95.7
CC(=O)Nc1nc2cnc(Nc3cc(NC(=O)c4cccc(C5(C#N)CC5)c4Cl)ccc3C)nc2s1,21,0,5,36,24,0,0,4,62,0
COc1cccc(C(=O)Nc2cccc(Oc3ccc4nc(NC(=O)C5CC5)cn4n3)c2)c1,38,0,58,26,7,0,15,0,96.5,30
Cc1occc1-c1ncc(OC[C@@H](N)Cc2c[nH]c3ccccc23)cc1-c1ccc2[nH]nc(C)c2c1.O=C(O)C(F)(F)F [GSK682037],25,22,11,43,0,0,0,0,99.1,32
Nc1n[nH]c2cnc(-c3ccccc3)cc12 [SB-642124],0,53,1,58,0,0,0,0,19,69
CN(C)Cc1ccc(-c2ccc3c(Nc4ccc(Oc5ccccn5)cc4)ccnc3c2)o1 [GW567148],4,0,0,11,0,0,0,82,0,0
Clc1ccc(-c2nn3ncccc3c2-c2ccnc(Nc3ccc4c(c3)OCCO4)n2)cc1 [GW829116],20,0,0,4,0,0,0,2,89,0
Oc1cc(Nc2ccnc3cc(I)ccc23)ccc1F [GW552771],23,0,0,30,0,0,2,4,30,8
Cl.c1ccc(-c2ccc3c(Nc4ccc5[nH]ncc5c4)ccnc3c2)nc1 [GW440137],26,11,7,40,0,0,0,14,11,48
CCn1c(-c2nonc2N)nc2c(C#CC(C)(C)O)nc(OC[C@H](N)c3ccccc3)cc21 [GSK943949],4,0,0,0,0,12,0,0,61,24
CCCCc1nn2ncccc2c1-c1ccnc(Nc2ccc(N3CCN(C)CC3)cc2)n1 [GW684941],26,0,22,99.3,66,0,0,13,30,8
c1ccc(-c2n[nH]cc2Nc2ccnc3ccccc23)nc1 [GW694077],30,0,3,31,0,0,0,18,61,98.2
COc1cc(Nc2nccc(N3CCC(NC(=O)Nc4cccc(C(C)=O)c4)C3)n2)cc(OC)c1OC (centres unmarked) [GSK1379753],27,0,17,46,0,0,0,0,11,16
COc1ccc(Nc2nccc(N3CCC(NC(=O)Nc4cccc(OC)c4)C3)n2)cc1 (centres unmarked) [GSK1379742],72,0,0,49,0,0,0,0,14,26
Cl.c1ccc(-c2ccc3c(Nc4ccc5[nH]ccc5c4)ccnc3c2)nc1 [GW440138],45,0,0,7,0,0,0,34,0,20
O=C(Nc1cccc(-c2nn3ccccc3c2-c2ccnc(Nc3cccc(C(F)(F)F)c3)n2)c1)c1c(F)cccc1F [GSK292658],14,0,0,24,0,0,10,0,44,23

SMILES,%Inh (CDK8) [%],%Inh (CDK9) [%],%Inh (CDKL1) [%],%Inh (CDKL2) [%],%Inh (CDKL3) [%],%Inh (CDKL5) [%],%Inh (CHEK1) [%],%Inh (CHEK2) [%],%Inh (CIT) [%],%Inh (CLK1) [%]
C[C@@H](Oc1cc(-n2cnc3cc(-c4ccnc(NCCS(C)(=O)=O)c4)ccc32)sc1C(N)=O)c1ccccc1Cl [GSK907232],0,11,4,12,0,0,0,0,36,67
Cl.NC(=O)c1cccc(Nc2nccc(Nc3ccc(Oc4c(Cl)cccc4Cl)c(Cl)c3)n2)c1 [GW659009],18,0,0,15,0,0,1,0,9,46
COc1cc(Nc2nccc(-c3c(-c4cccc(NC(=O)c5c(F)cccc5F)c4)nn4ncccc34)n2)cc(OC)c1OC [GSK327238],4,0,20,13,62,10,0,14,71,23
Cc1ccc(C(=O)Nc2ccc(Nc3ccnc4cc(-c5nccs5)ccc34)cc2O)cc1.Cl [GW494702],23,0,0,28,2,0,4,33,36,1
Cc1ccc(S(=O)(=O)Nc2ccc(Nc3nccc(Nc4cccc5[nH]ncc45)n3)cc2)cc1 [GSK581271],13,0,2,22,0,0,0,0,28,85
CCc1ccc(-c2ccc3c(c2)-c2c(cnn2C)S(=O)(=O)N3C)cc1,0,0,0,0,20,0,0,0,8,22
COc1ccc(Nc2nccc(NCCNC(=O)c3cc4ccccc4s3)n2)cc1 [GSK1379896],15,0,0,23,0,0,0,0,5,20
Cn1cc(-c2ccc3c(c2)CCN3C(=O)Cc2cccc(Cl)c2)c2c(N)ncnc21 [GSK2606590],100,0,0,42,0,4,3,0,26,30
Cc1cccc(Nc2nc(N[C@H]3CCNC3)ncc2C(N)=O)c1.Cl [GSK2197149],0,7,12,7,0,0,52,71,76,51
CN1CCN(CCCNc2nccc(-c3c(-c4ccc(F)cc4)nn4cc(C(F)(F)F)ccc34)n2)CC1 [GW621581],19,0,0,21,0,0,10,0,71,21
COc1cc(Nc2nccc(-c3c(-c4cccc(NC(=O)c5c(F)cccc5F)c4)nn4ccccc34)n2)cc(OC)c1OC [GSK323521],90,0,6,0,13,2,30,0,20,30
Cl.Cl.NCC(C(=O)Nc1cc(Br)c(-c2ccnc3[nH]ccc23)s1)c1ccccc1 (centres unmarked) [GSK1269851],0,3,20,51,0,0,0,0,99,63
O=C(Nc1cccc(Oc2ccc3nc(NC(=O)C4CC4)cn3n2)c1)c1ccccc1C(F)(F)F,26,0,43,26,0,7,0,11,63,26
O=C(O)C(F)(F)F.O=C(O)C(F)(F)F.O=c1[nH]ccc2nc(N[C@@H]3CCCNC3)nc(Nc3ccc(S(=O)(=O)N4CCOCC4)cc3)c12 [GSK2177277],0,17,64,45,0,42,100,74,76,76
Cl.Cl.NCC(NC(=O)c1cc(-c2ccccc2)c(-c2ccnc3[nH]ccc23)s1)c1ccccc1 (centres unmarked) [GSK1321561],30,0,8,24,58,0,0,0,99.9,33
O=C(NC1CCN(c2ccnc(Nc3ccc(F)cc3)n2)C1)c1cc2ccccc2s1 (centres unmarked) [GSK1379716],52,6,0,40,0,5,0,38,33,29
